Activity calls are given as the source filed them.
Assays:
[1] = test system: Plasmodium falciparum Sir2 (PF13_0152, Sir2A); test: Plasmodium falciparum Sir2A binding compounds – biochemical, small-molecule microarray, 635 nm fluorescence, primary screen (AID 1098); conditions: fluorescence 635 nm, higher = more signal;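 further: score merges spot fluorescence intensity with its signal-to-noise ratio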
[2] = probe aDKK1 binding to arrayed compounds – biochemical, biotinylated probe, 635/667 nm fluorescence, primary screen (AID 1099); conditions: small-molecule microarray, higher = more signal;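 further: score merges 667nm spot fluorescence with signal to noise across triplicate slides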
[3] = probe aCHRDL2 binding to arrayed compounds – biochemical, biotinylated probe, 635/667 nm fluorescence, primary screen (AID 1100); conditions: small-molecule microarray, higher = more signal
[4] = change in splice reporter luminescence, either direction, cell-based, HEK293, spliceosome inhibition project, primary screen (AID 1101); conditions: HEK293 splicing luciferase reporter, 24 h, higher = more signal, called active from +8 up or from −8 down;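 further: HEK293 cells carrying a splicing-competent luciferase reporter gene; test concentration not given here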
[5] = target: Fibroblast growth factor 10 (Homo sapiens) (UniProt O15520); test: compounds binding fibroblast growth factor 10 – biochemical, small-molecule microarray, 635 nm fluorescence, primary screen (AID 1102); conditions: FGF10 binding, fluorescence 635 nm, higher = more signal
Sequence of Fibroblast growth factor 10 (Homo sapiens) (O15520 whole entry, looked up): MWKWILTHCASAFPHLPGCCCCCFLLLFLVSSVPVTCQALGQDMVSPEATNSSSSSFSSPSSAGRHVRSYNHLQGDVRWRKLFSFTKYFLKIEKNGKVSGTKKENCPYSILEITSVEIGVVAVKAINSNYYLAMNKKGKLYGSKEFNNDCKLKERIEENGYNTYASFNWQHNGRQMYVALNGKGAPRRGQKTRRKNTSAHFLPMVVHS

[6] = test system: glycogen synthase kinase-3 (GSK3A per assay name; protocol says GSK3B); test: compounds binding glycogen synthase kinase-3 – biochemical, small-molecule microarray, 635 nm fluorescence, GSK3A, primary screen (AID 1103); conditions: fluorescence 635 nm, higher = more signal; further: the record names both GSK3A and GSK3B
[7] = target: Epidermal growth factor receptor (Homo sapiens) (UniProt P00533); test: compounds binding epidermal growth factor receptor – biochemical, small-molecule microarray, 635 nm fluorescence, primary screen (AID 1104); conditions: EGFR binding, higher = more signal;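 further: score merges 667 nm emission intensity with spot signal to noise over triplicate slides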
Sequence of Epidermal growth factor receptor (Homo sapiens) (P00533 whole entry, looked up): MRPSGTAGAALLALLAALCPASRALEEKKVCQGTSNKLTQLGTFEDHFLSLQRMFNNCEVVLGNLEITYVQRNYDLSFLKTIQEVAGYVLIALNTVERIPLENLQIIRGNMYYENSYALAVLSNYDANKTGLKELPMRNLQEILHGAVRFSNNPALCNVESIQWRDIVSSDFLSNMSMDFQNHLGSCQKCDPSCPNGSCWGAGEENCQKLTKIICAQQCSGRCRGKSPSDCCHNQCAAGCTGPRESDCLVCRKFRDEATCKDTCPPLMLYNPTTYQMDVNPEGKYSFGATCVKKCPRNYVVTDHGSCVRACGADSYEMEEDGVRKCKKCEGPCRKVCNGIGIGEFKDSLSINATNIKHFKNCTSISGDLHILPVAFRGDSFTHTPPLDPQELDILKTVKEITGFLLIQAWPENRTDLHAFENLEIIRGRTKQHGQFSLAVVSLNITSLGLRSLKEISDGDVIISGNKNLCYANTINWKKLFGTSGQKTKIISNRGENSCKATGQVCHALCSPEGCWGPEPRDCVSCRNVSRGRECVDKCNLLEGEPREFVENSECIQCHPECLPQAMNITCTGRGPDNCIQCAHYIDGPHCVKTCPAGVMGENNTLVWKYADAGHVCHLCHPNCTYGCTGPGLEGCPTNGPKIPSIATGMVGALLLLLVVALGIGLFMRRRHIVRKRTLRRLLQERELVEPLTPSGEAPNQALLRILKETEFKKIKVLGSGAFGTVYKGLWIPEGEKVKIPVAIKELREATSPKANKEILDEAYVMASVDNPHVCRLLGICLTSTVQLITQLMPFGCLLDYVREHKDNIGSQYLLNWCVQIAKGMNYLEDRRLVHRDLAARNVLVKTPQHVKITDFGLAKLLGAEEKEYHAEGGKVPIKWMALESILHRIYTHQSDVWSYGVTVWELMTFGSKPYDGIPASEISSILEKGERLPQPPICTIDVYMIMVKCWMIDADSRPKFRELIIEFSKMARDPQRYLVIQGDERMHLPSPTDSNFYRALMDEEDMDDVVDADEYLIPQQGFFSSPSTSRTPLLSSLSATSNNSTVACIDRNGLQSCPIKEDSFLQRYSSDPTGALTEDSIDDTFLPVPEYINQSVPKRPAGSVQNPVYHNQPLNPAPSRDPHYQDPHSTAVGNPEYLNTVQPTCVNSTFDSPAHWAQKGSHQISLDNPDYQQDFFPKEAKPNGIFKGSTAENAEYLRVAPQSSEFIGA

[8] = target: Follistatin-related protein 3 (Homo sapiens) (UniProt O95633); test: compounds binding follistatin-related protein 3 – biochemical, small-molecule microarray, 635 nm fluorescence, primary screen (AID 1105); conditions: FSTL3 binding, higher = more signal;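 further: score merges emission near 667 nm and signal to noise per printed spot across three slides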
Sequence of Follistatin-related protein 3 (Homo sapiens) (O95633 whole entry, looked up): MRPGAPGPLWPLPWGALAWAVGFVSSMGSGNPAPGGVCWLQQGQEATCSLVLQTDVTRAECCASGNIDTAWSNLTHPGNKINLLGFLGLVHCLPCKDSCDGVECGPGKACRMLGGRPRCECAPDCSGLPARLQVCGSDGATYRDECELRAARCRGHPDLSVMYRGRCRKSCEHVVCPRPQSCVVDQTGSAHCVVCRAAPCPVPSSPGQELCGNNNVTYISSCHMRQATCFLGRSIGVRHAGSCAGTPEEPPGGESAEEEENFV

[9] = target: Dickkopf-related protein 1 (Homo sapiens) (UniProt O94907); test: small molecules binding DKK1 protein – biochemical, small-molecule microarray, 635 nm fluorescence scan, primary screen (AID 1106); conditions: higher = more signal;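 further: score merges emission near 667 nm with signal to noise over three replicate slides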
Sequence of Dickkopf-related protein 1 (Homo sapiens) (O94907 whole entry, looked up): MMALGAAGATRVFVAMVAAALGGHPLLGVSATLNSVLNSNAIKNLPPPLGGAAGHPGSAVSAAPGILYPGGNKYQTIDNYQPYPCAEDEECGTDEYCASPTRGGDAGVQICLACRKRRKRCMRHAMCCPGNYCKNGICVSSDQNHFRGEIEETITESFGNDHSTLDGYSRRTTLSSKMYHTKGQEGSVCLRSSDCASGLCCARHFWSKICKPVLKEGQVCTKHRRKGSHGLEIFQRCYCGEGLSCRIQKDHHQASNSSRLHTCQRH

[10] = test system: Inhibin beta A chain (activin A); test: small molecules binding activin A – biochemical, small-molecule microarray, 635 nm fluorescence scan, primary screen (AID 1107); conditions: INHBA, higher = more signal;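 further: mouse activin A protein probed at 4.33 µg/mL on printed slides; score merges bound-protein fluorescence near 667 nm with spot signal-to-noise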
[11] = test system: Human papillomavirus type 1a protein E7 (residues 44-93); test: small molecules binding HPV E7 44-93 – biochemical, small-molecule microarray, residues 44-93, 635 nm fluorescence, primary screen (AID 1108); conditions: fluorescence 635 nm, higher = more signal;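 further: E7 fragment applied at 1 µg/mL in TBST for 1 h at 4 C; score combines spot fluorescence with its signal to noise ratio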
[12] = hepatitis C replication reporter changes, two-sided – Huh7 cells, luciferase reporter, HCV replication inhibitor project, primary screen (AID 1109); conditions: Huh7 HCV replicon luciferase reporter, 48 h; higher = more signal;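 further: huh7 hepatoma cells harbouring a luciferase neomycin HCV replicon reporter; luciferase luminescence as measure of HCV replicon replication; test concentration not given here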
[13] = target: Left-right determination factor 2 (Homo sapiens) (UniProt O00292); test: small molecules binding LEFTY2 protein – biochemical, small-molecule microarray, 635 nm fluorescence scan, primary screen (AID 1110); conditions: higher = more signal
Sequence of Left-right determination factor 2 (Homo sapiens) (O00292 whole entry, looked up): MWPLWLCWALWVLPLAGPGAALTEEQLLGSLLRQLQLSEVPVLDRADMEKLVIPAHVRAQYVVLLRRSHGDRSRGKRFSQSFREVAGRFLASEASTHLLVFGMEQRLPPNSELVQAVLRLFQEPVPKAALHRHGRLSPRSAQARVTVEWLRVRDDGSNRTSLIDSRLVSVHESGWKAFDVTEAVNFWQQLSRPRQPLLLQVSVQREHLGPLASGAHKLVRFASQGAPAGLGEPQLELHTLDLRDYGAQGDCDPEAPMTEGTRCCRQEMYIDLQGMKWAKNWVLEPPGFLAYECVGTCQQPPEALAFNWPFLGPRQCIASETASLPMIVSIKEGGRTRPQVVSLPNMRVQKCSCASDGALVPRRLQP

[14] = target: Calmodulin-1 (Homo sapiens) (UniProt P0DP23); test: small molecules binding calmodulin-1 with EGTA – biochemical, small-molecule microarray, Cy5-labelled CALM1, profiling panel (AID 1111); conditions: Cy5-CALM1 binding fluorescence, higher = more signal;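 further: labelled calmodulin applied in Tris saline Tween buffer holding calcium plus EGTA and DTT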
[15] = target: Calmodulin-1 (Homo sapiens) (UniProt P0DP23); test: small molecules binding Ca-loaded calmodulin-1 – biochemical, small-molecule microarray, Cy5-labelled CALM1, plus calcium, artefact control for SMM control-protein annotation, profiling panel (AID 1112); conditions: Cy5-CALM1 binding fluorescence, higher = more signal;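 further: score merges spot fluorescence with signal to noise from triplicate slides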
[16] = probe aWnt5a binding to arrayed compounds – biochemical, biotinylated probe, 635/667 nm fluorescence, primary screen (AID 1113); conditions: small-molecule microarray, higher = more signal;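 further: score merges 667 nm fluorescence intensity with signal-to-noise per printed feature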
[17] = probe aShh binding to arrayed compounds – biochemical, biotinylated probe, 635/667 nm fluorescence, primary screen (AID 1114); conditions: small-molecule microarray, higher = more signal;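 further: probe is biotin-labelled aShh protein from a stem cell growth factor screen; measures binding of labelled protein to compounds printed on the slide; score merges feature fluorescence at 667 nm with signal-to-noise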
[18] = probe aNog binding to arrayed compounds – biochemical, biotinylated probe, 635/667 nm fluorescence, primary screen (AID 1115); conditions: small-molecule microarray, higher = more signal;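 further: probe is biotinylated aNog protein used at 0.15 µg/mL for 1 h at 4 C; z-score combines 667 nm fluorescence of each spot with its signal to noise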
[19] = target: Torsin-1A-interacting protein 1 (Homo sapiens) (UniProt Q5JTV8); test: compound microarray binding of lysate hLAP1 – cell lysate, small-molecule microarray, COS7 lysate, 635/667 nm fluorescence, primary screen (AID 1116); conditions: 635 nm fluorescence, higher = more signal
Sequence of Torsin-1A-interacting protein 1 (Homo sapiens) (Q5JTV8 whole entry, looked up): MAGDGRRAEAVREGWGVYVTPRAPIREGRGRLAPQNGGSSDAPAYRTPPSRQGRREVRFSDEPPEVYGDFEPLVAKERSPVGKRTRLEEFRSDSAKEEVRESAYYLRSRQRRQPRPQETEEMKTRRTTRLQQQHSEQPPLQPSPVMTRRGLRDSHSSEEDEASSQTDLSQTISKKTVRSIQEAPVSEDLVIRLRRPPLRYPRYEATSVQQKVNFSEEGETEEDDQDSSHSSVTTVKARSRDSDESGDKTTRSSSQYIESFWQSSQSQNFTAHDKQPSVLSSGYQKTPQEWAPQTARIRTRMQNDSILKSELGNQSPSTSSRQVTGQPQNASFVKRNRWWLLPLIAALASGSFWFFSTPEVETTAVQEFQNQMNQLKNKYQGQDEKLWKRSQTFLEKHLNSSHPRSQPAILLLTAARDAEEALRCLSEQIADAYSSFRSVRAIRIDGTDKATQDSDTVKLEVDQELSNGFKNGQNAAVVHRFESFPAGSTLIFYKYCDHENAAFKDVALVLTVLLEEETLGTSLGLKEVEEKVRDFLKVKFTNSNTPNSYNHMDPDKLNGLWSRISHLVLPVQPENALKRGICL

[20] = target: Alpha-bungarotoxin (Bungarus multicinctus) (UniProt P60615); test: compounds binding labelled alpha-BTX control protein – biochemical, small-molecule microarray, Alexa647 label, 635/667 nm fluorescence, artefact control for SMM control protein annotation, profiling panel (AID 1117); conditions: alpha-BTX-A647 binding fluorescence, higher = more signal
Sequence of Alpha-bungarotoxin (Bungarus multicinctus) (P60615 whole entry, looked up): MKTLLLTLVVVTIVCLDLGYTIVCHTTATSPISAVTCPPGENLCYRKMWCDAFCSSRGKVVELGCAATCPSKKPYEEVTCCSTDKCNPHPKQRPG

SMILES: CN1C(=O)C2C(C3CC3)C=C3CN(Cc4cccc(Cl)c4)[C@@H]([C@@H](O)Cc4ccccc4)C3C2C1=O (stereo not given in full)
- composite z-score [1]: 1.11
- composite z-score [2]: -0.217
- composite z-score [3]: -0.534
- z-score [4]: -1.32 (inactive)
- composite z-score [5]: 0.939
- composite z-score [6]: 1.13
- composite z-score [7]: 0.621
- composite z-score [8]: 0.961
- composite z-score [9]: 0.396
- composite z-score [10]: -0.262
- composite z-score [11]: 1.36
- z-score [12]: -1.6
- composite z-score [13]: 0.526
- composite z-score [14]: 0.283
- composite z-score [15]: -0.469
- composite z-score [16]: -0.244
- composite z-score [17]: -0.462
- composite z-score [18]: -0.332
- composite z-score [19]: 0.648
- composite z-score [20]: 1.04

SMILES: C=CC[C@@]1(C(=O)N(C)C)N=C(c2ccc(OCCCO)cc2)O[C@@H]1c1ccccc1CN=[N+]=[N-]
- composite z-score [1]: 0.964
- composite z-score [2]: 1.19
- composite z-score [3]: 1.13
- z-score [4]: -0.475 (inactive)
- composite z-score [5]: 1.42
- composite z-score [6]: 1.33
- composite z-score [7]: 0.493
- composite z-score [8]: 1.38
- composite z-score [9]: 0.488
- composite z-score [10]: 1.23
- composite z-score [11]: 1.42
- z-score [12]: -2.67
- composite z-score [13]: 0.681
- composite z-score [14]: 1.79
- composite z-score [15]: 0.366
- composite z-score [16]: 0.0293
- composite z-score [17]: 0.246
- composite z-score [18]: 0.0919
- composite z-score [19]: 1.23
- composite z-score [20]: 1.35

SMILES: CC(C)(C)OC(=O)CC[C@@]1(C(=O)NCCN2CCOCC2)N=C(c2ccc(OCCCO)cc2)O[C@@H]1c1ccccc1CN=[N+]=[N-]
- composite z-score [1]: 1.49
- composite z-score [2]: 0.455
- composite z-score [3]: 0.454
- z-score [4]: -0.268 (inactive)
- composite z-score [5]: 0.08
- composite z-score [6]: 0.139
- composite z-score [7]: -0.088
- composite z-score [8]: -0.205
- composite z-score [9]: -0.45
- composite z-score [10]: 0.67
- composite z-score [11]: 1.02
- z-score [12]: -0.0116
- composite z-score [13]: -0.345
- composite z-score [14]: 1.98
- composite z-score [15]: -0.0256
- composite z-score [16]: 0.0219
- composite z-score [17]: -0.324
- composite z-score [18]: -0.481
- composite z-score [19]: 0.462
- composite z-score [20]: 0.519

SMILES: CCOC(=O)C[C@H]1[C@H](OC(=O)Cc2ccc3c(c2)OCO3)[C@@H](NC(=O)c2ccc3ccccc3n2)c2cc(OCCCO)ccc2N1C(=O)Cc1ccc(OC)cc1
- composite z-score [1]: 0.435
- composite z-score [2]: 0.0621
- composite z-score [3]: 0.195
- z-score [4]: -1.8 (inactive)
- composite z-score [5]: 0.438
- composite z-score [6]: 0.25
- composite z-score [7]: -0.374
- composite z-score [8]: 0.882
- composite z-score [9]: 0.163
- composite z-score [10]: 0.257
- composite z-score [11]: 0.751
- z-score [12]: -1.39
- composite z-score [13]: 0.394
- composite z-score [14]: 0.436
- composite z-score [15]: 0.137
- composite z-score [16]: -0.124
- composite z-score [17]: 0.0723
- composite z-score [18]: -0.0184
- composite z-score [19]: 0.6
- composite z-score [20]: 0.597

SMILES: CC(=O)c1ccc(C(O)C2C=CC3C(=O)N(c4ccccc4)C(=O)C3N2Nc2ccc(C(C)C)cc2)cc1 (stereo not given)
- composite z-score [1]: 0.696
- composite z-score [2]: 1.46
- composite z-score [3]: 0.865
- z-score [4]: -0.385 (inactive)
- composite z-score [5]: 1.01
- composite z-score [6]: 0.806
- composite z-score [7]: 0.314
- composite z-score [8]: 1.25
- composite z-score [9]: -0.0216
- composite z-score [10]: 1.05
- composite z-score [11]: 0.637
- z-score [12]: -0.674
- composite z-score [13]: 0.438
- composite z-score [14]: 0.889
- composite z-score [15]: 0.0603
- composite z-score [16]: -0.0519
- composite z-score [17]: 0.0278
- composite z-score [18]: 1.7
- composite z-score [19]: 0.415
- composite z-score [20]: 0.859

SMILES: COc1ccc([Si](C)(C)[C@@H]2[C@@H](CC(=O)N3Cc4ccccc4C[C@H]3CO)O[C@]3(C(=O)N(Cc4ccc(N5CCOC5=O)cc4)c4ccccc43)[C@H]2C)cc1
- composite z-score [1]: 1.09
- composite z-score [2]: -0.115
- composite z-score [3]: -0.271
- z-score [4]: -1.36 (inactive)
- composite z-score [5]: 0.723
- composite z-score [6]: 0.969
- composite z-score [7]: 0.916
- composite z-score [8]: 1.24
- composite z-score [9]: 0.945
- composite z-score [10]: 1.03
- composite z-score [11]: 0.225
- z-score [12]: -3.78
- composite z-score [13]: 0.874
- composite z-score [14]: -0.422
- composite z-score [15]: -0.497
- composite z-score [16]: -0.119
- composite z-score [17]: 0.0639
- composite z-score [18]: -0.339
- composite z-score [19]: 1.86
- composite z-score [20]: 1.42

Source: PubChem BioAssay
